Measurements reported in PubChem BioAssay (NCATS).
Results filed as inconclusive are left out. Where a call stands in place of a potency, no number is given. Unmarked numbers belong to inactive results. Activity calls are given as the source filed them. The call rests on the fitted dose curve; in most records, active means well fitted cell-killing curve with a large enough effect; inconclusive means small, poorly fitted or top-dose-only effect, or effect the other way; inactive means flat fitted curve, though single readings scatter.

Tests used:
Experiment in all cases: Primary qHTS to identify gynecologic anti-cancer compounds using libraries of approved drugs and bioactive compounds (AID 1345084); further: nearly all actives have a fitted effect of over 55% in size
C33A = details: Gynecologic cancer cell panel viability, ATPlite luminescence, 48 h; series mostly up to 57.5 µM
How it was run: (§1)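 Cells, 1,000 per well, were allowed to settle for 16 h at 37 C before compound addition. Five concentrations were tested for 48 h, and viability was read by ATPlite luminescence after 15 min at room temperature.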

CASKI = details: Gynecologic cancer cell panel viability, ATPlite luminescence, 48 h; series mostly up to 57.5 µM
How it was run: as §1

Es-2 = details: Gynecologic cancer cell panel viability, ATPlite luminescence, 48 h; series mostly up to 57.5 µM
How it was run: as §1

HeLa = details: Gynecologic cancer cell panel viability, ATPlite luminescence, 48 h; series mostly up to 57.5 µM
How it was run: as §1

Hek293T = details: Gynecologic cancer cell panel viability, ATPlite luminescence, 48 h, control line for the selectivity index; series mostly up to 57.5 µM
How it was run: as §1
Potency means the concentration at half of the fitted maximal effect.

Structure (SMILES)	Potency (C33A)	Potency (CASKI)	Potency (Es-2)	Potency (HeLa)	Potency (Hek293T)	activity change, negative = cytotoxicity (C33A)	activity change, negative = cytotoxicity (CASKI)	activity change, negative = cytotoxicity (Es-2)	activity change, negative = cytotoxicity (HeLa)	activity change, negative = cytotoxicity (Hek293T)
OC/C=C/C=C/[C@H]1Cc2cc(O)cc(O)c2O1	inactive	inactive	inactive	inactive	inactive	–	–	–	–	–
C[C@@H]1[C@H]2[C@H](O[C@@H]3O[C@H](CO)[C@@H](O)[C@H](O)[C@H]3O)OC=C(C(=O)O)[C@H]2C[C@@H]1O	inactive	inactive	inactive	inactive	inactive	–	–	–	–	–
CC1CCC2(CO)C(C(=O)O)=CCCC2C1(C)CCc1ccoc1 (stereo not given)	inactive	inactive	inactive	inactive	inactive	–	–	–	–	–
COc1c(Nc2ncc(Cl)c(N[C@H]3[C@@H](C(N)=O)[C@@H]4C=C[C@H]3C4)n2)ccc2c1CC[C@@H](N1CCOCC1)CC2	inactive	inactive	inactive	inactive	inactive	–	–	–	–	–
O=C(O)c1cc(I)ccc1NC(=O)[C@H](Cc1ccccc1)NCc1ccccc1	inactive	inactive	inactive	inactive	inactive	–	–	–	–	–
O=C(O[C@H]1[C@@H]2C=CO[C@@H](O[C@@H]3O[C@H](CO)[C@@H](O)[C@H](O)[C@H]3O)[C@@H]2[C@@]2(CO)O[C@@H]12)c1ccccc1	inactive	inactive	inactive	inactive	inactive	–	–	–	–	–
C=C1C(OC(=O)/C(C)=C\C)[C@@]23CCC4[C@@](C)(CCC[C@@]4(C)C(=O)O)C2CC[C@H]1C3OC(C)=O (stereo not given in full)	inactive	inactive	inactive	inactive	inactive	–	–	–	–	–
CCOC(=O)C(CCc1ccccc1)NC(C)C(=O)N1C(=O)N(C)CC1C(=O)O (stereo not given)	inactive	inactive	inactive	inactive	inactive	–	–	–	–	–
C[C@@H]1O[C@@H](O[C@H]2[C@@H]3C=CO[C@@H](O[C@@H]4O[C@H](CO)[C@@H](O)[C@H](O)[C@H]4O)[C@@H]3[C@@]3(CO)O[C@@H]23)[C@H](OC(=O)/C=C/c2ccccc2)[C@H](O)[C@H]1O	inactive	inactive	inactive	inactive	inactive	–	–	–	–	–
Cc1ccc([N+](=O)[O-])cc1S(=O)(=O)N(C)/N=C/c1cnc2ccc(Br)cn12	316 nM (active)	316 nM (active)	398 nM (active)	316 nM (active)	316 nM (active)	–	–	–	–	–
C[C@@H]1O[C@@H](O[C@H]2[C@H](O)[C@@H](O)[C@H](OC[C@H]3O[C@@H](OC(=O)[C@]45CCC(C)(C)C[C@H]4C4=CCC6[C@@]7(C)CC[C@H](O[C@@H]8OC[C@H](O)[C@H](O[C@@H]9O[C@H](CO)[C@@H](O)[C@H](O)[C@H]9O)[C@H]8O)[C@@](C)(CO)C7CC[C@@]6(C)[C@]4(C)CC5)[C@H](O)[C@@H](O)[C@@H]3O)O[C@@H]2CO)[C@H](O)[C@H](O)[C@H]1O (stereo not given in full)	–	–	–	–	–	0.512% [at 6.55 µM]	-0.125% [at 6.55 µM]	-1.94% [at 6.55 µM]	8.6% [at 6.55 µM]	-5.57% [at 6.55 µM]
CC1C(=O)OCC2=CCN3CCC(OC(=O)C(C)(O)C1(C)O)C23 (stereo not given)	inactive	inactive	inactive	inactive	inactive	–	–	–	–	–
CCc1c(C)nc2c(-c3cnn(-c4cc(CO)ccn4)c3)c[nH]n2c1=O	inactive	inactive	inactive	inactive	inactive	–	–	–	–	–
CC(C)(O)C1CCC(C)(C2CCC3(C)C4CCC5C(C)(C(=O)OC6OC(CO)C(O)C(O)C6O)C(O)CC(O)C56CC46CCC23C)O1 (stereo not given)	inactive	inactive	inactive	inactive	inactive	–	–	–	–	–
CC1CCC2C(C)(C)[C@@H](O)CC[C@]2(C)C12Cc1c(O)cc3c(c1O2)CN(C(CCC(=O)O)C(=O)O)C3=O (stereo not given in full)	inactive	inactive	inactive	inactive	inactive	–	–	–	–	–
Cc1cccc(Oc2cnc(=O)[nH]c2)c1	inactive	inactive	inactive	inactive	inactive	–	–	–	–	–
COC(=O)C1=CO[C@@H](O[C@@H]2O[C@H](CO)[C@@H](O)[C@H](O)[C@H]2O)C2C1C(=O)C[C@H]2C (stereo not given in full)	inactive	inactive	inactive	inactive	inactive	–	–	–	–	–
C[C@@H]1CC[C@]2(C(=O)O)CC[C@]3(C)C(=CCC4[C@@]5(C)CC[C@H](O)C(C)(C)C5C(O)C[C@]43C)[C@@H]2[C@]1(C)O (stereo not given in full)	inactive	inactive	inactive	inactive	inactive	–	–	–	–	–
C[S+](CC[C@H](N)C(=O)[O-])C[C@H]1O[C@@H](n2cnc3c(N)ncnc32)[C@H](O)[C@@H]1O (stereo not given in full)	inactive	inactive	inactive	inactive	inactive	–	–	–	–	–
CC(C)=CCC/C(C)=C/CC/C(C)=C/COC1OC(COC2OCC(OC3OCC(O)C(O)C3O)C(O)C2O)C(O)C(OC2OC(C)C(OC3OC(C)C(OC4OCC(OC5OC(C)C(O)C(O)C5O)C(O)C4O)C(O)C3O)C(O)C2O)C1O (stereo not given)	–	–	–	–	–	4.68% [at 6.55 µM]	-7.12% [at 6.55 µM]	-6.21% [at 6.55 µM]	-2.03% [at 6.55 µM]	-3.08% [at 6.55 µM]
COc1ccc(N2CCOCC2)c2sc(NC(=O)N3CCC(C)(O)CC3)nc12	inactive	inactive	inactive	inactive	inactive	–	–	–	–	–
CC(=O)O[C@@H]1[C@H](O[C@@H]2O[C@@H](CO)[C@H](O)[C@H]2O)[C@@H](O[C@@H]2O[C@@H](C)[C@H](O[C@@H]3OC[C@@H](O)[C@H](O)[C@H]3O)[C@@H](O)[C@H]2O)[C@H](OC(=O)[C@]23CCC(C)(C)C[C@H]2C2=CCC4[C@@]5(C)CC[C@H](O[C@@H]6O[C@H](C(=O)O)[C@@H](O)[C@H](O)[C@H]6O[C@@H]6O[C@H](CO)[C@H](O)[C@H](O)[C@H]6O)[C@@](C)(C=O)C5CC[C@@]4(C)[C@]2(C)CC3)O[C@@H]1C (stereo not given in full)	–	–	–	–	–	4.84% [at 6.55 µM]	4.57% [at 6.55 µM]	4.09% [at 6.55 µM]	11.1% [at 6.55 µM]	2.65% [at 6.55 µM]
COC(=O)C1=CO[C@@H](O[C@@H]2O[C@H](CO)[C@@H](O)[C@H](O)[C@H]2O)[C@@H]2C(CO)=CC[C@]12O	inactive	inactive	inactive	inactive	inactive	–	–	–	–	–
CN(C)C(=O)NC1CCC(CCN2CCN(c3cccc(Cl)c3Cl)CC2)CC1 (stereo not given)	–	–	–	–	–	1.34% [at 11.6 µM]	13.5% [at 11.6 µM]	5.23% [at 11.6 µM]	-0.835% [at 11.6 µM]	12% [at 11.6 µM]
C[C@@H]1O[C@@H](O[C@H]2[C@H](OC(=O)[C@]34CCC(C)(C)C[C@H]3C3=CCC5[C@@]6(C)CC[C@H](O[C@@H]7O[C@H](C(=O)O)[C@@H](O)[C@H](O)[C@H]7O[C@@H]7O[C@H](CO)[C@H](O)[C@H](O)[C@H]7O)[C@@](C)(C=O)C6CC[C@@]5(C)[C@]3(C)C[C@H]4O)O[C@H](C)[C@H](O[C@@H]3O[C@H](C)[C@H](O)[C@H](O)[C@H]3O)[C@@H]2O)[C@H](O)[C@H](O)[C@H]1O[C@@H]1OC[C@@H](O)[C@H](O[C@@H]2O[C@H](CO)[C@@H](O)[C@H](O)[C@H]2O)[C@H]1O (stereo not given in full)	–	–	–	–	–	29.4% [at 6.55 µM]	4.26% [at 6.55 µM]	0.809% [at 6.55 µM]	3.75% [at 6.55 µM]	8.68% [at 6.55 µM]
NC(=O)C(CCC(F)(F)F)N(Cc1ccc(-c2ncon2)cc1F)S(=O)(=O)c1ccc(Cl)cc1 (stereo not given)	inactive	inactive	inactive	inactive	inactive	–	–	–	–	–
Cc1csc(NC(=O)c2ccc(COc3cccc(Cl)c3)o2)n1	inactive	inactive	inactive	inactive	inactive	–	–	–	–	–
CCO[C@@H]1OC(=O)C[C@@H]1NC(=O)[C@@H]1CCCN1C(=O)[C@@H](NC(=O)c1ccc(N)c(Cl)c1)C(C)(C)C	inactive	inactive	inactive	inactive	inactive	–	–	–	–	–
